From PubChem BioAssay
An excerpt weighted towards active compounds, which were near 2% of everything screened.
EWS-Fli block – blocks EWS/Fli oncoprotein-driven transcription; 350,000 tested, 0.67% active; inhibition, % at 12.6 µM; A673 NR0B1-luciferase reporter, viability-normalised;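 active means mean inhibition of at least 50% after viability correction, with every replicate also passing that limit; inconclusive means mean reaches 50% but only one of two replicates passes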;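 further: firefly luciferase signal divided by Alamar Blue viability fluorescence both relative to DMSO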
LGR2 antag – inhibitors of bursicon-induced Drosophila LGR2 receptor cAMP signaling | HEK293 LGR2, CRE-luciferase, bursicon-stimulated, 4 h | 380,000 tested, 0.35% active | inhibition, % at 9.99 µM;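 active means drop in luminescence signal, shown as inhibition above about 50% in the replicate tests, limit read from the data, passing the limit was not always enough; inconclusive means probably only some replicates passing the limit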;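 further: agonist challenge used bursicon conditioned medium at about half maximal strength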
Shn3 3UTR inh – Schnurri-3 reporter inhibition in Clone20 osteoblasts. Clone20 osteoblast Shn3 3'UTR firefly luciferase, 24 h. inhibition, % at 12.5 µM. 360,000 tested, 0.52% active. AID 588674;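 active means mean inhibition of at least 75% with every replicate also reaching 75%; inconclusive means mean inhibition at least 75% but some replicate below; inactive means mean inhibition below 75%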;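 further: 0% = median of neutral control wells and 100% = pilot-screen positive control compound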
PAX8 inh HTS – lowers PAX8-driven luciferase in RMG-I cells; RMG-I TPO-luciferase reporter, SteadyGlo, 24 h; inhibition, % at 12.6 µM; 360,000 tested, 1.2% active; AID 652154;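 active means mean replicate inhibition at least 60% with every replicate also reaching 60%; inconclusive means only one of the two criteria is met; inactive means mean below 60% and not all replicates reaching 60%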;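 further: luciferase light reporting Pax8 driven TPO promoter activity; plate controls were median of neutral control wells for no effect and mitoxantrone controls for full effect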
CF NFkB block – cystic fibrosis NF-kB activation inhibition. KKLEB NF-kB-GFP reporter, PAF-induced, GFP fluorescence overnight. inhibition, % at 5 µM. AID 588850. 360,000 tested, 0.86% active;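 active means at least 50% inhibition at 5 µM, scaled per plate between neutral and stimulator controls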;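 further: PAF is a Pseudomonas aeruginosa culture filtrate used as stimulus; plate controls were PAF-stimulated DMSO wells for no effect and unstimulated DMSO wells for full effect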
KKLEB cytotox – counter-screen for CF NF-kB inhibitors: cytotoxicity | KKLEB CF airway cells viability, ATPlite luminescence, overnight; stronger effect = lower value; cells stimulated with P. aeruginosa culture filtrate | 360,000 tested, 0.36% active | activity change (cytotoxicity), % at 5 µM;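 active means corrected activity change at or below -50% at 5 µM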
* hit, by the source's call; ? = inconclusive; . = no result shown.

SMILES | EWS-Fli block | LGR2 antag | Shn3 3UTR inh | PAX8 inh HTS | CF NFkB block | KKLEB cytotox
C[C@H]1CCCCO[C@@H](CN(C)Cc2ccc(C(=O)O)cc2)[C@@H](C)CN([C@@H](C)CO)C(=O)c2cc(NS(=O)(=O)c3cccs3)ccc2O1 | -8 | 4 | . | -8 | . | .
O=C(C[C@H]1C=C[C@H](NC(=O)C2CCC2)[C@H](CO)O1)NC1CCC1 | 0 | 14 | . | -3 | . | .
O=C(Nc1nc(-c2cccs2)c(-c2cccs2)s1)C1(c2ccccc2)CC1 | 5 | -10 | 1 | 102* | -27 | -1
Cc1ccc(-c2ccc(C3[C@@H]4CN(S(=O)(=O)c5ccc(C)cc5)C[C@H]3N4)cc2)cc1 (some centres undefined) | 8 | 0 | . | 73* | . | .
COc1ccc(NC(=O)CSc2ncccc2C(=O)OC(C)C)cc1OC | . | . | 87* | . | 6 | 5
C/C(=C\c1ccc(N)cc1)c1nc2ccccc2[nH]1 | -121 | -120 | -94 | -158 | -14 | -8
CNc1nc(NCc2ccccc2)c2ccccc2n1 | 11 | 24 | 35 | -6 | -22 | -1
COc1cccc2c1C(=N)c1c(O)c3c(c(O)c1C2=O)CC(O)(C(C)=O)CC3OC1CC(N)C(O)C(C)O1 (centres undefined) | . | . | 92* | . | -272 | -6
COc1ccc(C(=O)O/N=C(\N)c2ccccn2)cc1 | 44 | 103* | 62 | 121* | 2 | -7
Cc1cccc(COC(=O)Nc2ccc(NC(=O)c3ccccc3Cl)cc2)c1 | -4 | 11 | 3 | -13 | 8 | -7
C[C@H]1CN([C@@H](C)CO)S(=O)(=O)c2ccc(C#Cc3ccc(F)cc3)cc2O[C@@H]1CN(C)C(=O)CN(C)C | 67* | 6 | . | . | . | .
Cc1cccc(S(=O)(=O)N2CC[C@@H]3[C@H](CO)N(C)c4ccc(C#Cc5ccc(F)cc5)cc4[C@@H]32)c1 | 19 | . | . | 91* | . | .
CC(C)CC#Cc1ccc2c(c1)O[C@H](CN(C)Cc1cccc(F)c1)[C@@H](C)CN([C@@H](C)CO)S2(=O)=O | 62* | 10 | . | . | . | .
Cc1ccc(S(=O)(=O)N(C)C[C@H]2Oc3c(NC(=O)Nc4cccc5ccccc45)cccc3C(=O)N([C@@H](C)CO)C[C@@H]2C)cc1 | 3 | 6 | 2 | 103* | -19 | -14
Cc1ccc2ccc(C(Nc3ccccc3)c3ccc(C(C)C)cc3)c(O)c2n1 (centres undefined) | 9 | -48 | . | 18 | . | .
CCCNC1=C(N(C(C)=O)c2cccc(F)c2)C(=O)c2ccccc2C1=O | 7 | 12 | -38 | 109* | 81* | -56*
C[C@@H]1CCCCO[C@H](CN(C)Cc2ccc(C(F)(F)F)cc2)[C@H](C)CN([C@H](C)CO)C(=O)c2cc(NC(=O)Nc3ccc(C(F)(F)F)cc3)ccc2O1 | -13 | 13 | . | -9 | . | .
c1ccc(-c2cnc(-c3ccccn3)nn2)cc1 | -58 | 6 | 1 | -170 | -18 | -3
COCC(=O)N(C)C[C@@H]1Oc2cc(C#CCC3CCCC3)ccc2S(=O)(=O)N([C@@H](C)CO)C[C@@H]1C | 3 | 10 | . | 74* | . | .
CO[C@@H]1CN(C)C(=O)c2ccc(NC(=O)C3CCCC3)cc2OC[C@@H](C)N(C)C[C@@H]1C | -4 | -4 | . | 26 | . | .
Cc1ccccc1S(=O)(=O)N1C[C@@H](O)COC[C@@H]2O[C@@H](CC(=O)O)CC[C@H]21 | -1 | 12 | . | -14 | . | .
CN(C)CCN1C(=O)c2cccc3cc([N+](=O)[O-])cc(c23)C1=O | ? | . | 97* | 39 | -146 | -14
COc1ccc(NC(=O)c2nc(C)c(C3(C)CC(c4ccccc4)=NO3)s2)cc1 (centres undefined) | 55* | 8 | 21 | 44 | 7 | 1
Cc1ccc2c(c1)N(C)/C(=C/c1cccc[n+]1C)S2 | 41 | 5 | 88* | 79* | -73 | -9
O=Nc1ccc(O)c2ncccc12 | 72* | -10 | 86* | 0 | 72* | -51*
SMILES | EWS-Fli block | LGR2 antag | Shn3 3UTR inh | PAX8 inh HTS | CF NFkB block | KKLEB cytotox
CN1C(=O)c2cc(NC(=O)Cc3cccs3)ccc2OC[C@H]2O[C@@H](CC(=O)NCC3CCCCC3)CC[C@H]21 | 11 | 21 | . | -13 | . | .
COCC(=O)N(C)C[C@@H]1Oc2cc(C#CCC3CCCC3)ccc2S(=O)(=O)N([C@@H](C)CO)C[C@H]1C | 9 | -6 | . | 71* | . | .
Oc1ccc(N=Nc2ccc3c(c2)OCCO3)c(O)c1 | 32 | -9 | 27 | -45 | -30 | -3
COc1ccc(C2Nc3ccccc3C(=O)N2c2ccc(F)cc2)cc1CSc1ccccn1 (centres undefined) | -17 | -34 | -45 | 136* | -3 | -2
O=C(C[C@@H]1CC[C@@H](NC(=O)CC2CC2)[C@@H](CO)O1)NCc1ccccc1 | -10 | 7 | . | . | . | .
N#C[C@H]1[C@H](c2ccc(-c3ccccc3F)cc2)[C@@H](CO)N1C(=O)C1CCOCC1 | -3 | 8 | . | 0 | . | .
O=C(Nc1ccc(C(F)(F)F)cc1)Nc1ccc2c(c1)[C@H]1C[C@H](CC(=O)N3CCc4ccccc4C3)O[C@H](CO)[C@H]1O2 | 15 | 21 | . | 82* | . | .
C[C@H](CO)N1C[C@H](C)[C@@H](CN(C)C(=O)NC2CCCCC2)OCCCC[C@H](C)Oc2ccc(NC(=O)Nc3ccc(C(F)(F)F)cc3)cc2C1=O | 21 | 14 | . | 49 | . | .
CCOc1ccc(-c2nnc(SCC(=O)Nc3cc(C)on3)o2)cc1 | 65* | -27 | 25 | -62 | -8 | -8
C[C@H]1CCCCO[C@H](CN(C)C(=O)Nc2cccc3ccccc23)[C@@H](C)CN([C@@H](C)CO)C(=O)c2cc(NS(=O)(=O)c3ccccc3)ccc2O1 | 27 | 9 | . | 72* | . | .
